# T cruzi growth-1 = blocks T. cruzi growth in NIH3T3 culture; T. cruzi beta-gal in NIH3T3, GalScreen luminescence, 90 h; inhibition, % at 8.34 µM; 5.9% of 77,000 active;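 active = mean inhibition above about 93%, with at least 55% of replicates each passing it, limit read from the data, passing the limit was not always enough; inconclusive = only one of those two conditions holds; inactive = neither condition holds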
# C diff HTS = inhibitors of Clostridium difficile growth; Clostridium difficile clinical isolate growth, OD600, 24 h; hits give low values; growth activity, negative = inhibition, % at 16 µg/mL (by protocol); 0.25% of 86,000 active; AID 1259249;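 active = mean growth activity at or below -80% and every replicate also at or below -80%; inconclusive = mean at or below -80% but some replicate above -80%; inactive = mean growth activity above -80%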;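 also: 0% = DMSO wells and -100% = levofloxacin 16 µg/mL wells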
# Pf Dd2 growth = inhibitors of Plasmodium falciparum Dd2 growth | P. falciparum Dd2 growth, SYBR Green, 72 h; hits give low values | activity change, % at 10 µM | 2.3% of 94,000 active; in the data active = activity change below about -80%; inconclusive = no clear call, values can overlap the other calls
# T cruzi growth-2 = Trypanosoma cruzi proliferation inhibition | 72% of 5,600 active | AID 651739 | inhibition, % at 8.35 µM | shares compounds with T cruzi growth-1 | T. cruzi beta-gal in NIH3T3, GalScreen luminescence, 90 h;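 active = mean replicate inhibition above about 95% and at least 55% of replicates individually reaching it, limit read from the data; inconclusive = only one of the two criteria is met; inactive = neither criterion is met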
# T cruzi growth-3 = Trypanosoma cruzi proliferation inhibition; 21% of 5,600 active; T. cruzi beta-gal in NIH3T3, GalScreen luminescence, 90 h; inhibition, % at 2.09 µM; shares compounds with T cruzi growth-1;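 active = mean inhibition above about 95%, with at least 55% of replicates also reaching it, limit read from the data; inconclusive = meets just one of the two conditions; inactive = meets neither condition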;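 also: plate controls were neutral control median for no effect and positive control median for full effect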
# NIH3T3 tox = cytotoxicity in mouse NIH/3T3 fibroblasts | 14% of 5,600 active | cytotoxicity (signal decrease), % at 8.35 µM | NIH/3T3 viability, CellTiter-Glo ATP luminescence, 90 h | shares compounds with T cruzi growth-1;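 active = mean signal decrease across replicates above about 35% based on untreated-well scatter, with enough replicates individually passing, limit read from the data; inconclusive = no rule stated though some were filed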;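 also: 0% = median of neutral control wells and 100% = median of positive control wells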
# 3T3 cytotox 2 = kills mouse NIH/3T3 fibroblasts; shares compounds with T cruzi growth-1; NIH/3T3 viability, CellTiter-Glo ATP luminescence, 90 h; inhibition, % at 24.9 µM; 56% of 5,600 active;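 active = mean loss of cell viability signal at or above a set limit, and enough replicates individually reaching it; inconclusive = meets only the mean limit or only the replicate share; inactive = meets neither condition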;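 also: 0% = median of neutral control wells and 100% = median of positive control wells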
# Starred values were filed as active, the others as inactive; ? = inconclusive; · = no result shown. Only some compounds are listed: those with a hit (about 6.8% of all), similar ones and a draw of the others.
SMILES,T cruzi growth-1,C diff HTS,Pf Dd2 growth,T cruzi growth-2,T cruzi growth-3,NIH3T3 tox,3T3 cytotox 2
N#Cc1cccc(-c2ccc([C@@H]3[C@@H](CO)N4CCCCN(C(=O)Nc5cccc(F)c5)C[C@@H]34)cc2)c1,103.9*,22.0,-29.5,109.8*,71.6,28.2,87.5*
C[C@H](CO)N1C[C@H](C)[C@@H](CN(C)C(=O)C2CCCCC2)OCCCC[C@H](C)Oc2ccc(NC(=O)Nc3cccc4ccccc34)cc2C1=O,118.9*,0.2,-6.2,88.3,48.7,-11.7,?
C[C@@H]1CN([C@@H](C)CO)C(=O)c2cc(NC(=O)Nc3cccc4ccccc34)ccc2O[C@@H](C)CCCCO[C@H]1CN(C)C(=O)Nc1cccc2ccccc12,7.8,·,-8.7,·,·,·,·
CC(C)CC#Cc1ccc2c(c1)O[C@@H](CN(C)C(=O)C1CCOCC1)[C@H](C)CN([C@@H](C)CO)S2(=O)=O,98.3,-6.4,-25.4,·,·,·,·
CC(=O)Nc1ccc2c(c1)C(=O)N(C)[C@H]1CC[C@@H](CC(=O)NCC3CCCCC3)O[C@H]1CO2,11.2,3.8,-2.8,·,·,·,·
CS(=O)(=O)N1[C@H](C#N)[C@H](c2ccccc2-c2ccccc2)[C@@H]1CO,·,-17.1,-26.8,·,·,·,·
COc1ccc(NC(=O)N(C)C[C@H]2OCCCC[C@H](C)Oc3ccc(NC(=O)Nc4ccc(F)cc4)cc3C(=O)N([C@@H](C)CO)C[C@H]2C)cc1,-23.4,-3.5,-70.7,·,·,·,·
C[C@@H]1CN([C@@H](C)CO)C(=O)Cc2cc(NC(=O)c3ccncc3)ccc2O[C@H]1CN(C)C(=O)Nc1ccc(C(F)(F)F)cc1,55.3,0.1,-31.9,·,·,·,·
C[C@H](CO)N1C[C@H](C)[C@@H](CN(C)Cc2ccc(C(=O)O)cc2)Oc2c(NC(=O)c3nc4ccccc4s3)cccc2C1=O,41.5,0.4,9.3,·,·,·,·
CO[C@@H]1CN(C)C(=O)c2ccc(NC(=O)C3CC3)cc2OC[C@H](C)N(Cc2cc(F)ccc2F)C[C@H]1C,3.4,·,-47.9,·,·,·,·
O=C(C[C@@H]1CC[C@@H]2[C@H](COC[C@H](O)CN2Cc2ccc3c(c2)OCO3)O1)Nc1ccc(-c2ccccc2)cc1,115.0*,19.4,-23.9,99.1*,99.3*,16.1,30.3*
C[C@H]1CN([C@@H](C)CO)C(=O)c2c(c3ccccc3n2C)-c2ccccc2CO[C@H]1CN(C)Cc1cccnc1,?,-3.5,13.5,88.4,26.8,37.1*,62.5*
C[C@H]1CN([C@@H](C)CO)C(=O)c2cc(NC(=O)Nc3ccc(F)cc3)ccc2O[C@@H]1CN(C)C(=O)Nc1cccc2ccccc12,·,-3.9,-23.0,·,·,·,·
O=C(C[C@H]1C[C@@H]2c3cc(NC(=O)C4CCC4)ccc3O[C@@H]2[C@H](CO)O1)NCCc1ccccc1,21.0,1.7,-7.2,·,·,·,·
C[C@H](CO)N1C[C@H](C)[C@H](CN(C)C(=O)Nc2ccc(C(F)(F)F)cc2)OCCCC[C@H](C)Oc2ccc(NC(=O)c3ccccc3)cc2C1=O,?,5.6,-82.5*,105.8*,108.6*,5.7,19.4
CC(C)C#Cc1ccc2c(c1)O[C@@H](CN(C)CC1CCCC1)[C@H](C)CN([C@@H](C)CO)S2(=O)=O,91.9*,2.8,-55.7,105.5*,52.6,40.7*,103.3*
C[C@H](CO)N1C[C@H](C)[C@H](CN(C)S(=O)(=O)c2ccc(F)cc2)OCCCC[C@H](C)Oc2ccc(NS(=O)(=O)c3ccccc3)cc2C1=O,60.4,-5.5,-28.3,·,·,·,·
Cc1cccc(-c2ccc([C@@H]3[C@H](CO)N4CCCCN(C(=O)c5cccnc5)C[C@@H]34)cc2)c1,105.1*,4.4,17.7,65.9,5.7,23.4,35.5*
COc1ccc(NC(=O)Nc2ccc3c(c2)C(=O)N([C@@H](C)CO)C[C@H](C)[C@@H](CN(C)S(=O)(=O)c2ccc(C)cc2)OCCCC[C@@H](C)O3)cc1,97.5*,·,-83.2*,111.1*,51.6,-18.5,8.1
Cc1ccc(S(=O)(=O)N(C)C[C@@H]2Oc3ccc(NC(=O)CCC(F)(F)F)cc3C(=O)N([C@@H](C)CO)C[C@@H]2C)cc1,24.0,-0.9,29.1,·,·,·,·
C[C@@H]1CN([C@H](C)CO)S(=O)(=O)c2ccc(-c3ccccc3F)cc2O[C@H]1CN(C)Cc1ccncc1,116.3*,-18.8,-42.0,99.4*,105.1*,92.0*,103.3*
O=C(c1cccc(F)c1)N1CCCCN2[C@H](CO)[C@H](c3ccc(-c4cncnc4)cc3)[C@H]2C1,?,5.7,13.6,71.5,47.1,16.5,14.6
CCCC#Cc1ccc2c(c1)O[C@H](CN(C)C(=O)C1CCCCC1)[C@@H](C)CN([C@@H](C)CO)S2(=O)=O,94.7*,18.3,-51.7,88.1,99.9*,-25.2,104.2*
CCCC#Cc1ccc([C@H]2[C@H]3CN(S(=O)(=O)Cc4ccccc4)CCCCN3[C@H]2CO)cc1,100.2*,11.1,-5.2,103.8*,81.0,?,76.1*
COc1cccc(S(=O)(=O)N(C)C[C@H]2Oc3ncc(C#CC(C)C)cc3C(=O)N([C@H](C)CO)C[C@H]2C)c1,73.8,-4.1,-19.9,·,·,·,·
SMILES,T cruzi growth-1,C diff HTS,Pf Dd2 growth,T cruzi growth-2,T cruzi growth-3,NIH3T3 tox,3T3 cytotox 2
O=C(C[C@@H]1CC[C@H]2[C@@H](COC[C@@H](O)CN2S(=O)(=O)c2ccccc2)O1)N1CCc2ccccc2C1,36.9,·,-4.3,·,·,·,·
COc1ccc(CN(C)C[C@@H]2OCCCC[C@H](C)Oc3ccc(NC(=O)c4ccccc4)cc3C(=O)N([C@H](C)CO)C[C@@H]2C)cc1,60.9,2.4,-36.4,·,·,·,·
C[C@@H]1CN([C@H](C)CO)C(=O)Cc2cc(NC(=O)CCN3CCOCC3)ccc2O[C@@H]1CN(C)Cc1ccc(-c2ccccc2)cc1,-6.3,7.5,-1.5,·,·,·,·
COc1ccccc1C#Cc1ccc2c(c1)O[C@@H](CN(C)Cc1ccncc1)[C@H](C)CN([C@H](C)CO)S2(=O)=O,121.4*,5.0,?,96.3*,97.0*,82.6*,105.1*
C[C@H](CO)N1C[C@H](C)[C@H](CN(C)Cc2cccnc2)Oc2cc(-c3ccccc3F)ccc2S1(=O)=O,86.7,1.2,-2.2,·,·,·,·
C[C@@H]1CCCCO[C@@H](CN(C)C(=O)c2ccccc2)[C@@H](C)CN([C@@H](C)CO)C(=O)c2cc(NC(=O)Nc3cccc4ccccc34)ccc2O1,22.1,-2.8,-14.0,·,·,·,·
Cc1noc(C)c1S(=O)(=O)Nc1ccc2c(c1)C(=O)N([C@@H](C)CO)C[C@@H](C)[C@H](CN(C)Cc1ccc(Cl)c(Cl)c1)OCCCC[C@@H](C)O2,?,0.1,-58.4,87.0,104.1*,57.3*,105.3*
COc1cccc(CNC(=O)c2cc3c(c(-c4cccc(-c5ccc(C#N)cc5)c4)n2)[C@H](CCO)N([S@@](=O)C(C)(C)C)C3)c1,73.8,·,-74.6,·,·,·,·
COc1ccc(NC(=O)Nc2cccc3c2O[C@@H](CN(C)C(=O)Nc2c(C)noc2C)[C@H](C)CN([C@@H](C)CO)C3=O)cc1,30.7,-5.7,33.0,·,·,·,·
COCC(=O)N1[C@@H]2c3ccc(/C=C/c4ccccc4)c(=O)n3C[C@H]1[C@H](CO)[C@H]2C(=O)N1CCOCC1,44.0,4.2,·,·,·,·,·
